Screening results deposited in PubChem BioAssay by National Center for Advancing Translational Sciences (NCATS).
TDP1 block = blocks human tyrosyl-DNA phosphodiesterase 1; Q9NUW8; recombinant TDP1, AlphaScreen DNA substrate cleavage; Potency, µM (top dose mostly 130 µM), inactives show at the highest dose activity change, negative = inhibition, hits mostly inhibitors; 350,000 compounds, 0.28% hits; AID 485290; note: nearly all actives have a fitted effect of over 40% in size
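Tdp1 1 nM final; 15 min RT w/ cpd; substrate 15 nM, 5 min; beads 10 ug/ml, 10 min; AlphaScreen read. Neg ctrl: no enzyme.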
VDR inhibitor = blocks the human vitamin D receptor | P11473 | Potency, µM, without a hit: max response, negative = inhibition, actives largely listed as inhibitors | 400,000 compounds, 0.93% hits | VDR-SRC2-3 peptide fluorescence polarization, 2 h | AID 504847
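VDR–SRC2-3 interaction, FP format. Cmpds 23 nl via pintool, brief spin, 2 h ambient incubation.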
TDP1 cell CPT = growth inhibition of DT40 Tdp1-/-;hTDP1 cells with camptothecin (screen for TDP1 inhibitors); chicken DT40 Tdp1-/-;hTDP1 cells + 20 nM CPT, ATP luminescence, 48 h; Potency, µM (doses to about 46.2 µM), inactives show at the top dose activity change, negative = growth inhibition, hits mostly inhibitors; 420,000 compounds, 12% hits; note: nearly all actives have a fitted effect of over 55% in size
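Chicken DT40 Tdp1-/- cells stably complemented with human TDP1 were seeded at 400 cells/well in medium containing 20 nM camptothecin, exposed to pin-transferred compounds, and grown at 37 °C for at least 48 hr. Viability was read as ATP luminescence.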
TDP1 cell noCPT = qHTS for Inhibitors of human tyrosyl-DNA phosphodiesterase 1 (TDP1): qHTS in cells in absence of CPT; AID 686978, 2013; Potency, µM (doses to about 46.2 µM), for inactives: top-dose activity change, negative = growth inhibition, most hits filed as inhibitors; 420,000 compounds, 15% hits; DT40 Tdp1-/- hTDP1 cells, no CPT, ATP luminescence, 48 h; note: nearly all actives have a fitted effect of over 55% in size
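Camptothecin absent (DMSO only). Human TDP1-complemented DT40 knockout cells, 400 cells/well, 37 °C for minimum 48 hr; ATP measured via CellTiter-Glo, 30 min dark incubation, luminescence.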
PLK1 PBD block = PLK1 (human) polo-box domain binding inhibition. P53350. Plk1 PBD binding of FITC phosphopeptide, fluorescence polarization. Potency, µM, for the others: max response, negative = inhibition, hits mostly inhibitors. 360,000 compounds, 2.8% hits; note: series mostly up to about 57 µM; nearly all actives have a fitted effect of over 65% in size
GCN5L2 inh = inhibitors of human GCN5L2 histone acetyltransferase. Q92830. GCN5L2 HAT assay, ThioGlo1 CoA-SH fluorescence. Potency, µM (series often up to 58.9 µM), for inactives: at the top dose activity change, negative = inhibition, hits mostly inhibitors. 390,000 compounds, 0.21% hits
Target sequence (Q92830 whole entry, looked up): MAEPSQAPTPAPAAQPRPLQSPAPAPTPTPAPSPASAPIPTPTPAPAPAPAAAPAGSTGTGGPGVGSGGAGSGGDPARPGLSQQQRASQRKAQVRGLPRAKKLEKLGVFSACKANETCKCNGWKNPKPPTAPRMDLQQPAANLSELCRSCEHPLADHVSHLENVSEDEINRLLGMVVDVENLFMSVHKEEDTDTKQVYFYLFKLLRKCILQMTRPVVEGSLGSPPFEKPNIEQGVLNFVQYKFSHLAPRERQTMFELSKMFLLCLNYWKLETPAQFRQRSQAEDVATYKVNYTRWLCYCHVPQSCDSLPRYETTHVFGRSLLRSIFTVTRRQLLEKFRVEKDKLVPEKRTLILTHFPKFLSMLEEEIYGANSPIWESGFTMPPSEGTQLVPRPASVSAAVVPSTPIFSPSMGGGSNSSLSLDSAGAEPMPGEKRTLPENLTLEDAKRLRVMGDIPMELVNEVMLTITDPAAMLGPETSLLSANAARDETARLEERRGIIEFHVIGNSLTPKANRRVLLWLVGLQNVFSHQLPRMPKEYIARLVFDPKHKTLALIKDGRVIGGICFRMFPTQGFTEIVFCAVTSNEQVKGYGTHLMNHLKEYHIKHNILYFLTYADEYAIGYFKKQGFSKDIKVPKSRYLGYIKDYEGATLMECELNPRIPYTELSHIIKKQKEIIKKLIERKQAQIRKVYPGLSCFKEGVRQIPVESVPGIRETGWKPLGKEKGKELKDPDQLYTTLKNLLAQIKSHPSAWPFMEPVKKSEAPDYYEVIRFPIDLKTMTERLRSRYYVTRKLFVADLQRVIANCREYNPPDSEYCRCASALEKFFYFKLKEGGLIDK
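GCN5L2 (20 nM) in 50mM HEPES pH 7.5, 0.1mM EDTA, 0.01% Tween-20 preincubated 15 min with compounds at room temperature. Reaction started with H3(1-25) 75uM, acetyl-CoA 70uM, ThioGlo1 50uM; CoA-thiol fluorescence (Ex340/Em540) read at 0 and 20 min.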
* marks the source's active call; other numbers are inactive results; u = inconclusive; x = not tested or not shown; [ ] = another dose, or the depositor's remark. In the library only some 18% were active in any assay of this set; here they are far more common. Calls come from the whole dose curve; as a rule, active = well fitted curve in the direction sought with a large enough effect; inconclusive = small, poorly fitted or top-dose-only effect, or another doubt; inactive = no such curve, though single readings can be large; an effect the other way counts as inactive or inconclusive. % is set by controls: 0 for no effect and ±100 for the full control effect; potency is the fitted concentration of half-maximal effect.

SMILES	TDP1 block	VDR inhibitor	TDP1 cell CPT	TDP1 cell noCPT	PLK1 PBD block	GCN5L2 inh
COc1ccc(CCNC(=O)c2ccccc2C(=O)NCCc2ccc(OC)cc2)cc1	x	-19%	-9%	-11%	1%	x
CC(C)CCNC(=O)CSCc1cnn(-c2ccccc2)c1-n1cccc1	-3%	5%	21µM*	21µM*	x	-6%
Cc1ccc(CNC(=O)CCNC(=O)N2CCn3c2nc2ccccc23)cc1	1%	-10%	-22%	u	-7%	-7%
CCCCC(=O)N(C)c1c(CC)nc2c(OCc3cccc(Cl)c3)cccn12	x	x	u	23µM*	-8%	x
COc1ccc(N/N=C(/C#N)S(=O)(=O)C(C)(C)C)cc1	6%	13%	6%	2%	-9%	-1%
CC1CC=CC2C1C(=O)N(Cc1ccccc1)C2c1ccc(-c2ccoc2)cc1F (stereo unspecified)	3%	u	x	x	x	x
OC[C@@H]1CN(Cc2cccs2)C[C@H](n2cnc3c(NCc4ccco4)ncnc32)O1	x	x	1%	-8%	0%	x
Cc1ccccc1CCNC(=O)c1ccc(Cl)c(S(=O)(=O)N2CC(C)OC(C)C2)c1 (stereo unspecified)	-6%	9%	18µM*	u	3%	-14%
O=C(CSc1nc2ccccc2n1CCc1ccccc1)c1ccc(O)c(O)c1	x	-20%	12µM*	16µM*	u	u
NCCSc1nc2ccccc2s1	x	x	u	11µM*	x	x
CCS(=O)(=O)c1ncc(N(Cc2ccccc2)Cc2ccco2)c(C(=O)Nc2cccc(Cl)c2C)n1	6%	-6%	u	u	x	-11%
OCC[N+]1(CCc2ccccc2)CCOCC1	x	x	-13%	-8%	x	x
COc1cccc(Nc2cc(C)nc3ccccc23)c1	5%	-4%	u	21µM*	-7%	2%
CC(=O)N(CCCN1CCOCC1)Cc1ccncc1	0%	-9%	-6%	-6%	30µM*	2%
C=C(C)COc1ccc(-c2[nH]ncc2-c2ccc(OC)c(OC)c2)c(O)c1	5%	17%	1.5µM*	1.6µM*	1%	-12%
CC(C)CNC(=O)c1c(N)n(/N=C/c2cccnc2)c2nc3ccccc3nc12	7%	x	x	x	x	3%
COc1cc(/C=C/C(=O)OCC(=O)Nc2c(C)n(C)n(-c3ccccc3)c2=O)ccc1O	1%	-3%	u	16%	-2%	-6%
COc1ccc(CCNc2ncnc3c2c(-c2ccccc2)cn3-c2cccc(Cl)c2)cc1OC	0%	2%	7.3µM*	9.2µM*	x	1%
CCOC(=O)C1CCN(S(=O)(=O)c2ccc3c(c2)N(C(C)=O)CC(C)S3)CC1 (stereo unspecified)	6%	u	u	u	19µM*	5%
CCOc1ccc(CCN2C(=O)C(=O)N([C@@H](CC(C)C)CN3CCC[C@@H]3CN3C(=O)C(=O)NC[C@@H]3Cc3ccccc3)C[C@@H]2CC(C)C)cc1	x	-10%	u	23µM*	-13%	x
COC(=O)[C@]12CCCCC=C1N(Cc1ccc3c(c1)OCO3)C(=O)[C@H](CC(=O)N1CCN(C(=O)C3CC3)CC1)C2	x	x	u	u	-3%	x
CCOC(=O)c1c(-c2ccccc2)cn2c(C)cc(C)nc12	-3%	13%	7%	-11%	-5%	-24%
CC1C(=O)Nc2ccc(S(=O)(=O)N3CCN(c4cccc(Cl)c4)CC3)cc2NC1=O (stereo unspecified)	x	-21%	18µM*	u	-2%	-17%
CN(C(=O)CN1C(=O)S/C(=C\c2ccccc2)C1=O)C1CCS(=O)(=O)C1 (stereo unspecified)	1%	-9%	16%	-4%	-15%	-2%
COC(=O)c1cc(=O)c(O)c2c(O)c(O)ccc2c1	x	22µM*	u	u	x	-22%
SMILES	TDP1 block	VDR inhibitor	TDP1 cell CPT	TDP1 cell noCPT	PLK1 PBD block	GCN5L2 inh
O=C(Cn1c(-c2cccs2)cc2ccccc21)NCCCN1CCN(c2ccc(F)cc2)CC1	4%	8%	23µM*	23µM*	x	-6%
CCOC(=O)Cn1nc2oc(=O)c(CCN3CCN(c4ccccc4OC)CC3)c(C)c2c1C	x	x	9%	3%	-1%	x
CCN(CCCNC(=O)c1cc2c(=O)n(CC)c3ccccc3c2s1)c1ccccc1	6%	-20%	u	18µM*	x	-3%
Cc1oc(-c2cccs2)nc1CS(=O)CC(=O)NC1CCCCCC1 (stereo unspecified)	1%	u	u	u	21µM*	-4%
O=C(O)Cc1ccc(NC(=O)Nc2ccc3c(c2)OCO3)cc1	1%[56.1 µM]	-1%	-23%	2%	-18%	-5%
O=C([O-])c1ccccc1-[n+]1c(-c2ccccc2)cc(-c2ccccc2)cc1-c1ccccc1	1%	2%	4.6µM*	5.8µM*	-3%	-4%
CC1=CC(=C2C(=O)c3ccccc3C2=O)C=C(C)N1Cc1ccco1	0%	-15%	-22%	21µM*	-17%	20%
COc1ccc(S(=O)(=O)c2cn(C)c3cc(N4CCCC4)c(F)cc3c2=O)cc1	2%	2%	u	23µM*	x	-9%
CCc1ccc(CNc2ncnc3onc(-c4ccc(Cl)cc4)c23)cc1	-1%	-4%	-17%	16µM*	x	-12%
COc1cc(-c2nn3c(-c4ccco4)nnc3s2)cc(OC)c1OC	-2%	x	x	x	x	3%
O=C(c1ccc2ccccc2c1)C1CCCN(S(=O)(=O)c2cccnc2)C1 (stereo unspecified)	6%	3%	23µM*	21µM*	-17%	-2%
COC(=O)c1cc2nc(-c3ccc(C)cc3)cc(C(F)(F)F)n2n1	0%	-21%	-1%	-1%	-11%	-1%
CCOc1ccc(/C=C/C(=O)Nc2ccc3nc(N(CC)CC)cc(C)c3c2)cc1OC	0%	-11%	5.2µM*	10µM*	x	-11%
CCOC(=O)c1cnc(SSc2ncc(C(=O)OCC)c(N)n2)nc1N	x	u	23µM*	15µM*	1.1µM*	u
